hgDAF12 agonist – hgDAF-12 agonism, primary luciferase screen; HEK293 GAL4-hgDAF12 UAS-luciferase reporter, agonist luminescence; normalized to butyrate control; activation, % at 6.8 µM; hit rate 1.8% among 370,000; AID 687014;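 active = activation above a cutoff set at the mean of all screened compounds plus 3 SD, cut at about 10% in these data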
hcDAF12 agonist – activates DAF-12 receptor from parasite H. contortus. HEK293 hcDAF-12 lit1-tk-luc reporter, luminescence; 0% DMSO, 100% Δ7-dafachronic acid. activation, % at 6.8 µM. hit rate 1.4% among 370,000;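 active = activation above the mean of all tested compounds plus 3 SD, cut at about 5.5% in these data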
DAX1 inh-1 – inhibitors of human orphan nuclear receptor DAX1 (NR0B1); inhibition, % at 6.75 µM; HEK293 Gal4-DAX1 luciferase reporter, luminescence; hit rate 0.99% among 340,000;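 active = inhibition above the mean over all tested compounds plus 3 SD, cut at about 4.2% in these data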;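 also: inhibition shows as a rise in luminescence from relieved DAX1 repression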
ssDAF-12 act – S. stercoralis DAF-12 activation, primary screen. HEK293 ssDAF-12/GRIP1 lit1-tk-luc reporter, luminescence; % of 3 µM dafachronic acid response. AID 652126. activation, % at 6.8 µM. hit rate 1% among 370,000;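 active = activation above the mean over all tested compounds plus 3 SD, cut at about 0.9% in these data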
AHR act – human AHR activation; AHR-responsive luciferase reporter cells, luminescence; hit rate 2.5% among 320,000; activation, % at 5 µM; P35869; AID 2796; in the data active = activation above about 47%
Target sequence (P35869 whole entry, looked up): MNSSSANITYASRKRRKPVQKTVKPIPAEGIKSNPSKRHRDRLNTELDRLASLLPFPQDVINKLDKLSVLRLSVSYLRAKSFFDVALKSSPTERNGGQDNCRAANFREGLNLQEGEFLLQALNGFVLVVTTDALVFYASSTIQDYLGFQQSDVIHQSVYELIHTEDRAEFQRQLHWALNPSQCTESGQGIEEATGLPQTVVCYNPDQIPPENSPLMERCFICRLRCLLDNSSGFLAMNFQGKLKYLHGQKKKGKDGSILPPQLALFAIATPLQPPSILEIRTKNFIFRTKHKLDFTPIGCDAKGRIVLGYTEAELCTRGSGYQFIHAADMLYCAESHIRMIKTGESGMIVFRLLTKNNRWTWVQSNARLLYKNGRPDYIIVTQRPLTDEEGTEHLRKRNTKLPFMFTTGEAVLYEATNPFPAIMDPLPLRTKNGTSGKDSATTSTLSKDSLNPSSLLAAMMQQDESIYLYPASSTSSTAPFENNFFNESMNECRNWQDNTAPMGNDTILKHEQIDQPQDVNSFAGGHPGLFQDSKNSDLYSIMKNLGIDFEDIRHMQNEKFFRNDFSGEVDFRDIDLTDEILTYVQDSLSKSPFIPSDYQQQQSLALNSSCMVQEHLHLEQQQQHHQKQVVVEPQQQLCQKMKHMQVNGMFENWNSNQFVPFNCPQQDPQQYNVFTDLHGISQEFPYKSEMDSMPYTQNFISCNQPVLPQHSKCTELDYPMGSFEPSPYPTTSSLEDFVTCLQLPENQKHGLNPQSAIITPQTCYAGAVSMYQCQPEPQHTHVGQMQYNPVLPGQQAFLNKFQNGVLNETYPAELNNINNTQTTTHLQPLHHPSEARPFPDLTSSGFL
DAX1 inh-2 – blocks DAX1 repression of SF-1 activated StAR promoter; AID 652010; inhibition, % at 6.8 µM; HEK293T StAR-luciferase reporter, SF-1/DAX-1 repression relief; hit rate 1.1% among 370,000;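 active = inhibition above the mean over all tested compounds plus 3 SD, cut at about 3.6% in these data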;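 also: higher inhibition means more luminescence from relief of DAX-1 repression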
hgDAF12 ag – confirmation of H. glycines DAF-12 agonists; HEK293 GAL4-hgDAF12 luciferase reporter, agonist mode; percent of butyrate response; activation, % at 6.8 µM; AID 743050; shares compounds with hgDAF12 agonist; hit rate 80% among 3,300;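 active = mean activation over triplicate wells above the hit cutoff derived from the earlier primary screen, cut at about 11% in these data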
LXRb DAF12 ctr – counter-screen for DAF-12 agonists: agonists of human LXR-beta. HEK293 Gal4-LXR luciferase reporter, 24 h. 3,300 tested, under 10 active. activation, % at 6.8 µM. shares compounds with hgDAF12 agonist;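 active = mean activation of the triplicate above a set limit carried over from the primary screen, none filed active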
Numbers stand for hits; i = inactive; nt = no result given. This is a sample that favours compounds with a hit; in the whole collection about 5.7% have one here.

SMILES | hgDAF12 agonist | hcDAF12 agonist | DAX1 inh-1 | ssDAF-12 act | AHR act | DAX1 inh-2 | hgDAF12 ag | LXRb DAF12 ctr
Cc1ccc2c(c1)C(c1ccccc1)N(C(=O)CC(C)C)CC(=O)N2 (configuration not stated) | i | i | i | i | i | i | nt | nt
C=CCOc1c(Br)cc(CNc2ccc3[nH]c(=O)[nH]c3c2)cc1OCC | i | i | i | i | i | i | nt | nt
CN(C)c1ccc(NC(=O)/C=C/c2ccccc2Cl)cc1 | 18 | i | i | i | i | i | 14 | i
COc1cccc(C(=O)Nc2c(F)cccc2F)c1 | i | i | i | i | i | i | nt | nt
COc1cccc(NC(=O)Nc2cc(C(=O)O)ccc2C)c1 | i | i | i | i | i | i | nt | nt
O=C(Nc1ccccc1F)c1ccc2sc([C@@H]3O[C@H](CO)[C@H](O)[C@H](O)[C@H]3O)nc2c1 | 14 | i | nt | i | nt | i | i | i
CC(C)N=C1NN=C(c2ccc(Cl)c(Cl)c2)CS1 | 19 | i | nt | i | nt | i | 19 | i
Brc1ccc(OCCCCCN2CCOCC2)cc1 | i | i | i | i | i | i | nt | nt
CC(=O)c1ccc(NC(=O)/C(=C\c2ccccc2)NC(=O)c2ccco2)cc1 | i | i | nt | i | i | i | nt | nt
Cc1cc(OCc2cc(C(=O)N(C)CC3CCOCC3)no2)cc(C)c1Cl | i | i | i | i | i | i | nt | nt
CCC(C)NC(=O)c1cc(-c2ccccc2O)on1 (configuration not stated) | 14 | i | i | i | i | i | i | i
COCCn1c(-c2cccs2)nc2nc3ccccc3nc21 | i | i | i | i | i | i | nt | nt
Cc1cccc(N=Nc2c(C)nn(-c3ccccc3)c2N)c1C | 16 | i | i | i | i | i | 11 | i
CCOC(=O)N1CCN(C(=O)CSCC(=O)Nc2nc(-c3ccc(C)cc3)cs2)CC1 | i | i | i | i | i | i | nt | nt
C=CCn1c(SCn2nnc3ccccc3c2=O)nc2scc(-c3cccs3)c2c1=O | i | i | i | i | i | i | nt | nt
CN(C)c1cccc(C(=O)Nc2nc3ccccc3[nH]2)c1 | 15 | i | i | i | i | i | i | i
Cc1ccc2nc(-c3ccc(SCC(=O)O)nc3)[nH]c2c1 | i | i | i | i | i | i | nt | nt
Nc1nonc1N/N=C/c1c(O)ccc2ccccc12 | i | i | i | i | i | i | nt | nt
CC(=O)c1cc(C#N)c(Oc2cc(C)cc(C)c2)nc1C | i | i | i | i | i | i | nt | nt
COc1ccc(-c2ccc(SCC(=O)c3cccs3)nn2)cc1 | i | i | i | i | i | i | nt | nt
COc1ccc2cc(C3=CC(=O)CCC3)ccc2c1 | 16 | 6.2 | i | i | nt | i | 16 | i
CCN(CC)CCCNC(=O)c1cc(-c2ccc3c(c2)OCO3)on1 | i | i | i | i | i | i | nt | nt
CC1CCc2c(sc(NC(=O)C3CCCO3)c2C#N)C1 (configuration not stated) | 20 | i | i | i | i | i | 10 | i
Cc1ccc(/C=C/C2=NN(C)C(=O)CC2)cc1 | 14 | i | i | i | i | i | 15 | i
c1ccc(C(c2nnnn2C2CCCC2)N2CCCCCC2)nc1 (configuration not stated) | i | i | i | i | i | i | nt | nt
SMILES | hgDAF12 agonist | hcDAF12 agonist | DAX1 inh-1 | ssDAF-12 act | AHR act | DAX1 inh-2 | hgDAF12 ag | LXRb DAF12 ctr
Cc1ccc(CONC(=O)c2ccccc2)cc1 | 15 | i | i | i | i | i | 11 | i
CC(C)OC(=O)C1C(=O)CC(C)(O)C(C(=O)OC(C)C)C1c1cccnc1 (configuration not stated) | i | i | i | i | i | i | nt | nt
COc1cccc(NC(=O)/C=C/c2ccccc2[N+](=O)[O-])c1 | 16 | i | i | i | i | i | 16 | i
COc1cccc(C2c3c(ncn(-c4ccccc4)c3=N)Oc3ccc4ccccc4c32)c1 (configuration not stated) | i | i | nt | i | nt | nt | nt | nt
O=C(Nc1ccc(N2CCCCC2)cc1)c1ccc(F)cc1F | 13 | 5.7 | i | i | i | 3.6 | 17 | i
Cc1ccc(-n2c(=S)[nH]c3c(oc4ccccc43)c2=O)cc1 | i | i | i | i | i | i | nt | nt

Screens deposited in PubChem by The Scripps Research Institute Molecular Screening Center.
